From PubChem BioAssay AID1918990 (ICCB-Longwood Screening Facility, Harvard Medical School, 2023) come the findings set out here.

Hit rate of the full screen: of about 29,000 compounds, about 85 (0.3%) were called active. The sample holds actives, similar compounds and a random draw of the others, so the mix is not that of the screen. Unmarked numbers belong to inactive results.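 How the source made its calls: active means replicate mean overnight rise in green fluorescent reporter signal, 3 or more SD over negative controls; inactive means the rest.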

A short description of this experiment: fixK promoter GFP reporter activation – B. multivorans, primary screen (AID 1918990). Conditions: 18 h, hits give high values.
Regarding `COc1cc2nc(NCC(C)c3ccccc3)n3nc(-c4ccccc4)nc3c2cc1OC` (centres undefined), the z-score was -0.67.

In the case of `CC(C)(C)NC(=O)CSc1nc(-c2ccc(F)cc2)cc(C(F)(F)F)n1`, the z-score was -1.55.

`COc1cc(Br)cc2cc(S(=O)(=O)c3ccccc3)c(=O)oc12`: the z-score is -0.19.

Take `Cc1ccc(C)c(N2CCN(C(=O)CN3C(=O)COc4ccc(S(=O)(=O)N5CCCCCC5)cc43)CC2)c1`: the z-score was -0.13.

As to `COc1ccc(CNc2nc(-c3ccccc3)nn2C(=O)c2ccccc2OC)cc1`, the z-score is 0.5.

For the molecule `COc1cccc(CNC(=O)CCC(=O)N2CC3CCCN3c3ccccc32)c1` (centres undefined), the z-score was -0.45.

With `COc1ccc(C2=NC3(CCCCC3)N(CC(=O)Nc3ccc(C(C)C)cc3)C2=O)cc1`, the z-score was -0.47.

With `COc1ccc2c(c1)c(=O)c(S(=O)(=O)c1ccc(F)cc1)cn2CC(=O)Nc1ccc(C)cc1C`, the z-score is -1.75.

On to `COc1cccc(Cn2c(SCc3ccc(C(=O)N4CCCCC4)cc3)nc3ccncc32)c1`, for which the z-score was -4.02.

For the molecule `C#CC(C)(CC)NC(=O)Cn1nnc(-c2ccc(OCc3c(F)cccc3Cl)cc2)n1` (centres undefined), the z-score was 0.9.

Take `COc1ccc(NC(=O)c2cnc(Nc3ccc(C)c(Cl)c3)c3ccccc23)cc1OC`: the z-score is 0.07.

Take `COc1ccc(CNC(=O)Cn2nnc(-c3ccc(S(C)(=O)=O)cc3)n2)cc1`: the z-score was 0.3.

Turning to `CCC(=O)N1CCc2cc(Br)cc(S(=O)(=O)CCC(=O)NCc3ccccc3OC)c21`, the z-score is -0.86.

As for `Cc1cc(C(=O)NCc2nc(N)n[nH]2)c2c(C)nn(C)c2n1`, the z-score is 0.15.

Consider `Cc1cc(C(=O)NCCCc2nnc3ccccn23)nc(C)n1`, for which the z-score is -0.17.

For the molecule `Cc1ccc(OCC(=O)NC(c2ccc3c(c2)CCO3)C2CC(O)C2)cc1` (centres undefined), the z-score is 0.72.

As for `COc1ccc(NC(=O)CCN2CCN(CCO)CC2)cc1`, the z-score is -3.11.

For the molecule `COc1ccc(NC(=O)CNC(=O)Cn2ccc3ccccc3c2=O)c(OC)c1`, the z-score was -2.14.

As for `CCOC(=O)c1c(NC(=O)COc2cc(C)ccc2C(C)C)sc(C)c1C`, the z-score is -0.34.

As to `O=C(CCc1cccc(Cl)c1)NC1COCC1Cc1ccncc1` (centres undefined), the z-score is -0.84.

As to `COc1cc(C(=O)N2CCC(O)(c3ccc(C)cn3)CC2)nc(OC)n1`, the z-score was -2.73.

Regarding `Cc1cccc(C(=O)N2CCC[C@@]3(CN(Cc4ncc(C)[nH]4)CCC3O)C2)c1` (some centres undefined), the z-score was 0.68.

Turning to `Cc1nc(N)ncc1C(=O)N(C)Cc1cn[nH]c1-c1ccccc1`, the z-score was -0.18.

Turning to `CCCC(=O)Nc1cc2nn(-c3ccccc3)nc2cc1C`, the z-score was -0.72.

Regarding `CC(=O)c1ccc(N2CCN(c3nc4c(S(=O)(=O)c5ccccc5)nnn4c4ccc(Cl)cc34)CC2)cc1`, the z-score was 0.23.

With `CN(C)C1CN(Cc2cnc(-c3ccc(Cl)cc3)nc2)CC1O` (centres undefined), the z-score was -0.39.

As for `Cc1ccc(CN(C)S(=O)(=O)c2c(Cl)nc3sccn23)o1`, the z-score was 1.01.

With `COCC1C(NS(=O)(=O)c2ccc(F)cc2C)C2CCOC21` (centres undefined), the z-score is -0.38.

Take `CCC(=O)N1CCc2cc(S(=O)(=O)CCC(=O)N3CCN(c4ccccc4F)CC3)ccc21`: the z-score was -1.64.

For the molecule `COC(=O)c1ccc(NC(=O)c2cccc3c2C(=O)N(C2CCCCC2)C3)cc1`, the z-score was -0.11.

As to `COc1c(Cl)cc(C(=O)N(Cc2ccccc2F)C2CCS(=O)(=O)C2)cc1Cl` (centres undefined), the z-score is -0.89.

Take `COc1ccccc1-c1cc(C(F)(F)F)nc(S(=O)(=O)CCCC(=O)Nc2ccc(F)cc2F)n1`: the z-score is -0.87.

Consider `Cc1nc2nc(SCC(=O)N(Cc3ccccc3)C(C)C)nn2c(C)c1Cc1ccccc1Cl`, for which the z-score is -2.35.

With `O=S(=O)(NCC(c1ccccc1)N1CCc2ccccc21)c1ccccc1` (centres undefined), the z-score was -0.54.

As for `Cc1ccc(-c2nc3cccc(C)n3c2Nc2ccc3c(c2)OCCO3)cc1`, the z-score was 0.46.

As to `CC(=O)N1CCCCC1C(=O)Nc1cccc(-n2cccn2)c1` (centres undefined), the z-score was -4.62.

For `Cc1ccc(C(=O)Nc2ccc3[nH]c(=O)c(=O)[nH]c3c2)cc1`, the z-score is -0.29.

As to `COc1ccc(C(=O)Nc2onc3c2CCCC3)cc1`, the z-score was -2.06.

`CCn1c(=O)c(=O)n(CC)c2cc(N3CCCCC3)c(NC(=O)c3ccc(Cl)cc3)cc21`: the z-score was 15.3 (active).

Consider `Cc1ccc(-n2nc(CO)c(C(=O)NCCc3ccccc3)n2)cc1`, for which the z-score is -0.78.

As to `Cc1ccc(Nc2c(-c3ccc(C)cc3)nc3cnccn23)cc1`, the z-score was -1.25.

As to `CCc1ccccc1NC(=O)N1CCC2(CC1)Oc1ccccc1C(=O)N2Cc1ccccc1F`, the z-score is -0.81.

With `COc1cc(NS(=O)(=O)c2cccs2)cc(OC)c1`, the z-score was -1.05.

In the case of `CN1CCN(CC2(CNC(=O)CN(C)Cc3cccnc3)CC2)CC1`, the z-score is -0.08.

With `Cn1c(=O)c2c(nc(SCC(=O)Nc3ccc(F)cc3)n2Cc2ccc(Cl)cc2)n(C)c1=O`, the z-score is -2.04.

For `COc1cc(C2c3c(oc4ccccc4c3=O)C(=O)N2c2nc(C)c(C)s2)ccc1O` (centres undefined), the z-score was -1.

In the case of `COCCN(CCOC)C(=O)c1ccc(-c2ncccc2Cl)cc1`, the z-score was 0.44.

For the molecule `CCCSc1ncc(Cl)c(C(=O)Nc2c(C(=O)Nc3ccccc3)oc3ccccc23)n1`, the z-score was -0.41.

Consider `COc1ccccc1Nc1cc(C(=O)NCCCN(C)C2CCCCC2)c2ccccc2n1`, for which the z-score was -0.07.

Take `O=C(NC1CCCCC1)c1ccc2c(c1)N(Cc1ccc(Cl)cc1)C(=O)c1ccccc1S2=O` (centres undefined): the z-score was 0.06.

Consider `COc1ccc(CNC(=O)c2cc3c(=O)[nH]c4ccc(C)cc4c3s2)c(OC)c1`, for which the z-score is -1.16.

Consider `COc1cccc(CNC(=O)C2CCC(CNS(=O)(=O)c3cccs3)CC2)c1` (centres undefined), for which the z-score was -0.11.

For `COc1ccccc1CNC(=O)Cn1nccc1C1CCCNC1` (centres undefined), the z-score is 0.

As for `Cc1ccc2oc3c(c(=O)c2c1)C(c1ccc(O)cc1)N(Cc1ccc2c(c1)OCO2)C3=O` (centres undefined), the z-score is -1.07.

`Cn1c(=O)nc2n(-c3ccc(Br)cc3)c3cccc(Cl)c3cc-2c1=O`: the z-score is -1.2.

As for `O=C(CSc1nc(-c2cccc(F)c2)[nH]c1-c1ccccc1)Nc1ccc2c(c1)OCO2`, the z-score is -0.24.

For the molecule `CCCS(=O)(=O)c1c(Nc2ccccc2C)sc(C(=O)c2ccccc2)c1N`, the z-score is 0.44.

`O=C(CSc1nnc(CNC(=O)c2ccccc2)n1-c1ccc(F)cc1)Nc1ccccc1F`: the z-score was -1.09.

Consider `CCC(=O)N1CCc2cc(S(=O)(=O)NC(Cc3ccccc3)C(=O)NCc3ccccc3)ccc21` (centres undefined), for which the z-score is -1.81.

Take `CCOc1ccccc1NC(=O)Cn1c(=O)n(Cc2ccco2)c(=O)c2sc3ccccc3c21`: the z-score was -1.53.

With `COCCNC(=O)c1cc(-c2cccc(Cl)c2)on1`, the z-score was 1.09.

For the molecule `Cc1cccc(C)c1OCC(=O)NC(Cc1c[nH]c2ccccc12)C(=O)O` (centres undefined), the z-score is 0.01.

In the case of `CCOC(=O)c1cc2c(=O)n3ccccc3nc2n(CCCOC)c1=NC(=O)C(C)(C)Oc1ccc(Cl)cc1`, the z-score was -0.51.

With `O=C(CSc1ccncc1)NC1CCOCC1Oc1cccc(F)c1` (centres undefined), the z-score is -0.58.

On to `CCOc1ccc(-c2cc3nc(C4CCN(C(=O)OC(C)(C)C)CC4)c(C(=O)Nc4cccc(CC)c4)cn3n2)cc1`, for which the z-score was -0.21.

In the case of `CCC(=O)N1CCc2cc(Br)cc(S(=O)(=O)CCC(=O)NCCc3ccc(OC)c(OC)c3)c21`, the z-score was 2.58.

`CCCCOCC(=O)N1CCCC(c2ccn(CC(=O)O)n2)C1` (centres undefined): the z-score was -2.17.

For the molecule `CCCc1cc(CNC(=O)c2ccc3c(c2)OCC(=O)N3)on1`, the z-score was 0.27.

As to `CSc1ncc(Cl)c(C(=O)Nc2ccc(S(=O)(=O)N3CCCC(C)C3)cc2)n1` (centres undefined), the z-score is 0.

For `CC(C)Sc1nnc(NC(=O)c2ccccc2-n2cnnc2)s1`, the z-score was -0.42.

In the case of `O=C(NC1CCCC1Cc1ccc(F)cc1)c1cccc(=O)[nH]1` (centres undefined), the z-score was 0.15.

`CC(NC(=O)CCN1CCN(C)CC1)c1cnn(-c2ccccc2)c1` (centres undefined): the z-score is 0.09.

As for `COc1cccc(-c2nc(CS(=O)(=O)CC(=O)NCCc3ccc(OC)c(OC)c3)c(C)o2)c1`, the z-score is -0.64.

On to `CCn1cc(C(=O)N(C)Cc2ccccc2)c(=O)c2cc(S(=O)(=O)N3CCCCCC3)ccc21`, for which the z-score is -2.08.

Consider `COc1cc(OC)c(N(C)C(=O)c2cc3c(=O)oc4ccccc4c3s2)cc1Cl`, for which the z-score was -1.12.

With `CN1C(=O)c2[nH]nc(-c3ccc(F)cc3)c2C1c1ccccn1` (centres undefined), the z-score was 0.33.

For `CCCc1noc(C2CCC(=O)N(Cc3ccc(Cl)cc3)C2)n1` (centres undefined), the z-score is -0.44.

For `Cc1ccc(Cl)cc1NC(=O)CCS(=O)(=O)c1ccc(Br)s1`, the z-score is -1.34.

Regarding `c1ccc(-c2noc(CCn3ccnc3-c3cnsc3)n2)nc1`, the z-score was 0.47.

Take `CCc1cc2c(cc(C(=O)OC)n2Cc2nc(-c3ccc(C)cc3)oc2C)s1`: the z-score was -0.09.

In the case of `C=CCCC(=O)N1CCC[C@]2(C1)CN(C(=O)c1ccccc1CC)CCC2O` (some centres undefined), the z-score is -0.53.

Turning to `COc1ccccc1CNC(=O)CCn1c(=O)c2ccccc2n(CC(=O)Nc2cccc(Cl)c2)c1=O`, the z-score is 0.27.

Regarding `Cc1nn(-c2nc(-c3ccccc3)cc(C(F)(F)F)n2)c(C)c1Cl`, the z-score is -0.93.

With `COc1ccc(-c2noc(CCC(=O)N(C)c3ccccc3C)n2)cc1`, the z-score was -1.83.

Take `O=C1N(Cc2ccccc2)c2ccc(Cl)cc2C1(O)c1c[nH]c2ccccc12` (centres undefined): the z-score was -2.44.

For the molecule `COc1ccc(OCCCn2c(C3CC(=O)N(c4ccc(F)cc4)C3)nc3ccccc32)cc1` (centres undefined), the z-score was 0.64.

On to `COc1cc(NC(=O)CCNC(=O)Cn2ccc3ccccc3c2=O)cc(OC)c1OC`, for which the z-score was 0.24.

For the molecule `CC1CCC2(CC1)N=C(c1ccccc1)C(=O)N2CC(=O)Nc1ccc(F)c(Cl)c1` (centres undefined), the z-score is -1.75.

Take `Cc1ccc(S(=O)(=O)N2CCCC(C(=O)CCc3ccccc3)C2)s1` (centres undefined): the z-score was -1.15.
